From PubChem BioAssay (NCATS)
Records with an inconclusive call do not appear. A number with no mark means an inactive call. Calls follow the shape of the dose curve; as a rule, active = well fitted cell-killing curve with a large enough effect; inconclusive = small, poorly fitted or top-dose-only effect; inactive = flat fitted curve, though single readings scatter.

assay: MultiTox-Fluor Cytotoxicity Assay - LYMP1-001 - Live Cells (AID 947); conditions: LYMP1-001 lymphoblastoid cells, live-cell protease fluorescence viability; series mostly up to 92.2 µM; activity change, negative = cytotoxicity: at the top concentration;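 also: 0% = DMSO only and full inhibition = tetraoctylammonium bromide control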
Text: NIH Chemical Genomics Center [NCGC]
NIH Molecular Libraries Screening Centers Network [MLSCN]
National Institutes of Environmental Health Sciences [NIEHS]
National Toxicology Program [NTP]
We have developed a 1536-well cell-based assay for quantitative high throughput screening (qHTS) against a number of cell lines to determine in vitro cytotoxicity of small molecules. This particular assay uses a human lymphoblastoid cell line (LYMP1-001) purchased from Coriell Institute.
NCGC Assay Protocol Summary:
The MultiTox-Fluor Cytotoxicity Assay (Promega) is a homogeneous method to simultaneously measure the relative number of live and dead cells in culture by detecting changes in cell membrane integrity. There are two fluorogenic peptide substrates in the assay reagent. Viable cells are determined when the cell-permeant substrate (GF-AFC) enters the cell and is cleaved by protease from live cells resulting in liberated fluorophore. This live-cell protease activity restricted to viable cells is proportional to cell number. The dead cells are determined by using fluorogenic cell-impermeant peptide substrate (bis-AAF-R110) which cleaved by dead cell proteases leaking from damaged cell membrane.
Using the MultiTox-Fluor Cytotoxicity Assay, the relative number of live cells was measured in the lymphoblastoid cell line with complete culture medium following compound treatment for 16 hours. The assay was performed in opaque black Kalypsys 1536-well plates. In the screen, tetraoctylammonium bromide was used as positive control. Library compounds were measured for their ability to cause acute toxicity in the cell line, as reflected by a decrease in live cell protease activity, in a concentration-dependent manner. […] AC50 values were determined from concentration-response data modeled with the standard Hill equation.
qHTS protocol for MultiTox-Fluor Cytotoxicity assay
[Step] [Parameter] [Value] [Description]
1. Reagent; 5 uL; 2500 lymphoblastoid cells/well
2. Time; 5 hr; 37 C incubation
4. Controls; 23 nL; Tetraoctylammonium bromide 6.4pM to 92 uM
5. Time; 16 hr; 37 C incubation
6. Reagent; 5 uL; MuliTox-Fluor Assay reagent
7. Time; 60 min; Room Temperature
8. Detection; live-cell fluorescence (Ex/Em=405/510); EnVision plate reader
Keywords: cell viability, cytotoxicity, lymphoblastoid cell line, fluorescence, NTPHTS, NTPHTS_NCGC, NIEHS, EPA, DSSTox, MLSMR, MLSCN, NIH Roadmap, qHTS, NCGC

SMILES | activity change, negative = cytotoxicity [%]
Clc1cc(Cl)cc(Cl)c1 | -23.5
Cc1ccc(C)cc1 | 13.8
CC(C)(c1cc(Br)c(OCC(Br)CBr)c(Br)c1)c1cc(Br)c(OCC(Br)CBr)c(Br)c1 (stereo not given) | -1.1
O=C(O)c1cc(Cl)cc(Cl)c1 | -17.7
CCCC(Cl)CCCC(Cl)CCC(Cl)CCC(Cl)CCC(Cl)CCCC(Cl)CCC (stereo not given) | 10.5
NS(=O)(=O)O | -1.69
CC(O)COC(C)(C)C (stereo not given) | 2.65
CC(C=O)Cc1ccc(C(C)(C)C)cc1 (stereo not given) | 10.8
CC(=O)OCc1ccco1 | -22.9
O=C(O)c1ccc(Cl)cc1Cl | -14.9
Nc1ccccc1[N+](=O)[O-] | -15.3
BrC/C=C/CBr | -14.4
O=C1OC(=O)c2c(Br)c(Br)c(Br)c(Br)c21 | -2.29
CCCCN(CCO)CCCC | -1.23
CC(C)CCOC(=O)/C=C/c1ccccc1 | 9.49
Cc1ccc(C#N)cc1 | 9.09
Cc1ccc2oc(=O)ccc2c1 | 2.48
O=C(O)c1ccc(Cl)c(Cl)c1 | 9.73
ClCCl | -5.99
C=CC(=O)OCCCC | -28.9

SMILES | activity change, negative = cytotoxicity [%]
Cc1ccccc1C(=O)O | 4.79
Nc1ccccc1S(=O)(=O)O | -5.48
OC/C(Br)=C(\Br)CO | 6.34
Cc1ccc(CO)cc1 | 5.68
Fc1ccccc1 | 3.9
Cc1c(N)cccc1[N+](=O)[O-] | -4.76
CCN(C(=O)N(CC)c1ccccc1)c1ccccc1 | 0.651
CCCCCCCCCCCCC1CO1 (stereo not given) | -19.2
FB(F)F | -0.854
O=Cc1ccc(C(=O)O)cc1 | 8.75
Nc1cc([N+](=O)[O-])ccc1C(=O)O | -22
C/C=C1\CC2C=CC1C2 (stereo not given) | 7.25
Cc1c(C(=O)O)cccc1[N+](=O)[O-] | 0.795
Cc1ccccc1C(N)=O | 3.97
C[C@@H]1O[C@@H](O[C@@H]2[C@@H](O)[C@H](OCCc3ccc(O)c(O)c3)O[C@H](CO[C@@H]3O[C@H](CO)[C@@H](O)[C@H](O)[C@H]3O)[C@H]2OC(=O)/C=C/c2ccc(O)c(O)c2)[C@H](O)[C@H](O)[C@H]1O | -3.07
CC(=O)OC(C)C | 2.7
CC(=O)Nc1ccc(N)cc1 | -0.28
C=C(C)C1CC=C(C)C(OC(C)=O)C1 (stereo not given) | -10.8
CCNc1cc(O)ccc1C | 0.304
CCN(CC)c1cccc(O)c1 | 11.7
